# Laboratory results as given in PubChem BioAssay.
# Activity calls are given as the source filed them.
# Legend:
# [1] = small molecules captured by biotinylated probe aFSTL3 – biochemical, small-molecule microarray, fluorescence 635/667, stem cell growth factor project, primary screen (AID 1064); conditions: higher = more signal;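 also: measures binding of the biotinylated anti-FSTL3 antibody to printed compounds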
# [2] = binders from COS7 lysate, DM2A8 probe, primary screen, torsin A project, cell lysate, small-molecule microarray, fluorescence 635/667 (AID 1065); conditions: higher = more signal, COS7 lysate expressing mutant human TOR1A
# [3] = small molecules captured by biotinylated probe aFGF2 – biochemical, small-molecule microarray, fluorescence 635/667, stem cell growth factor project, primary screen (AID 1067); conditions: higher = more signal;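 also: measures binding of biotinylated aFGF2 protein to printed compounds on slides; z-score merges feature fluorescence and signal-to-noise across triplicate slides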
# [4] = small molecules captured by biotinylated probe aFGF10 – biochemical, small-molecule microarray, fluorescence 635/667, stem cell growth factor project, primary screen (AID 1071); conditions: higher = more signal;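 also: score merges 667 nm spot intensity and signal to noise from triplicate slides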
# [5] = target: Neurogenic locus notch homolog protein 2 (Homo sapiens) (UniProt Q04721); assay: small molecules binding Notch2 protein – biochemical, small-molecule microarray, 635 nm fluorescence, stem cell growth factors, primary screen (AID 1073); conditions: higher = more signal
# [6] = target: Pro-neuregulin-1, membrane-bound isoform (Homo sapiens) (UniProt Q02297); assay: small molecules binding neuregulin-1 protein – biochemical, small-molecule microarray, fluorescence 635/667, psychiatric disease protein project, primary screen (AID 1075); conditions: NRG1 binding, 635 nm fluorescence, higher = more signal;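 also: score combines 667 nm spot fluorescence with signal to noise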
# [7] = tested on: Neuregulin-1 EGF-like domain; assay: small molecules binding NRG1 EGF domain – biochemical, small-molecule microarray, 635 nm fluorescence, primary screen (AID 1081); conditions: higher = more signal;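 also: binding of the protein to compounds printed on small-molecule microarray slides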
# [8] = FRG1 expression reporter modulators in myotubes – cell-based, C2C12 myotubes, firefly/Renilla luciferase, luminescence, FRG1 inhibition for FSHD, primary screen (AID 1084); conditions: FRG1 promoter luciferase, higher = more signal, called active from +8 up or from −8 down
# [9] = small molecules captured by biotinylated probe aFST – biochemical, small-molecule microarray, fluorescence 635/667, stem cell growth factor project, primary screen (AID 1086); conditions: higher = more signal;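 also: score merges 667 nm fluorescence with signal-to-noise of each printed compound spot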
# [10] = binders of probe aHhip on microarray, primary screen, stem cell growth factor project, biochemical, small-molecule microarray, fluorescence 635/667 (AID 1087); conditions: higher = more signal;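 also: score merges spot fluorescence at 667nm with spot signal to noise ratio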
# [11] = tested on: PRMT1 (protein arginine N-methyltransferase 1); assay: small molecules binding arginine methyltransferase PRMT1 – biochemical, small-molecule microarray, 635 nm fluorescence, primary screen (AID 1088); conditions: higher = more signal;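 also: binding of Prmt1 protein to compounds spotted on small-molecule microarray slides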
# [12] = growth effects on S. cerevisiae YJM789 – YJM789 clinical isolate, OD600, 24 h, basal, primary screen (AID 1089); conditions: higher = more signal, called active from +8 up or from −8 down;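 also: growth of clinical yeast isolate S. cerevisiae YJM 789 seeded 1000 cells per well; test concentration not given here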
# [13] = S. pombe growth modifiers, basal conditions – strain 972, OD600, 24 h, no modulator, primary screen (AID 1090);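 also: basal condition with compound alone and no growth modifier present; test concentration not given here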; conditions: S. pombe 972 growth, higher = more signal, called active from +8 up or from −8 down
# [14] = budding yeast growth modifiers under rapamycin – strain BY4716, OD600, 96 h, primary screen (AID 1091); also: test concentration not given here; conditions: S. cerevisiae BY4716 + rapamycin, higher = more signal, called active from +8 up or from −8 down
# [15] = target: Torsin-1A-interacting protein 2 (Homo sapiens) (UniProt Q8NFQ8); assay: small molecules binding lysate-expressed LULL1 – cell lysate, human LULL1 lysate, 635/667 nm fluorescence, primary screen (AID 1092); conditions: small-molecule microarray, hLULL1 lysate binding, 635 nm fluorescence; higher = more signal;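 also: probe is lysate of COS7 cells overexpressing human LULL1; score merges per-feature 667 nm fluorescence with signal-to-noise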
# [16] = optical density change of DRC41 E. coli – strain DRC41, OD650, 24 h, E. coli filamentation project, primary screen (AID 1093);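 also: MC1000 strain lacking acrAB efflux and sulA so SOS filamentation is blocked; test concentration not given here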; conditions: E. coli DRC41 growth, higher = more signal, called active from +8 up or from −8 down
# [17] = probe aLefty2 binding to arrayed compounds – biochemical, biotinylated probe, 635/667 nm fluorescence, primary screen (AID 1094); conditions: small-molecule microarray, higher = more signal;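 also: score merges spot fluorescence near 667 nm with spot signal-to-noise ratio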
# [18] = tested on: Noggin (protein binding on small-molecule microarray); assay: small molecules binding Noggin protein – biochemical, 635/667 nm fluorescence, primary screen (AID 1095); conditions: 635 nm fluorescence, higher = more signal;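 also: score merges 667 nm feature fluorescence with signal to noise over triplicate slides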
# [19] = target: Neurogenic locus notch homolog protein 3 (Homo sapiens) (UniProt Q9UM47); assay: small molecules binding NOTCH3 protein – biochemical, 635/667 nm fluorescence, primary screen (AID 1096); conditions: small-molecule microarray, 635 nm fluorescence, higher = more signal
# [20] = probe aEGFR binding to arrayed compounds – biochemical, biotinylated probe, 635/667 nm fluorescence, primary screen (AID 1097); conditions: small-molecule microarray, higher = more signal;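 also: probe is a biotinylated anti-EGFR antibody binding compounds printed on slides; score combines fluorescence near 667 nm and signal to noise of each spot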
# Pro-neuregulin-1, membrane-bound isoform (Homo sapiens), sequence (Q02297 whole entry, looked up, the tested form may be a part, canonical isoform): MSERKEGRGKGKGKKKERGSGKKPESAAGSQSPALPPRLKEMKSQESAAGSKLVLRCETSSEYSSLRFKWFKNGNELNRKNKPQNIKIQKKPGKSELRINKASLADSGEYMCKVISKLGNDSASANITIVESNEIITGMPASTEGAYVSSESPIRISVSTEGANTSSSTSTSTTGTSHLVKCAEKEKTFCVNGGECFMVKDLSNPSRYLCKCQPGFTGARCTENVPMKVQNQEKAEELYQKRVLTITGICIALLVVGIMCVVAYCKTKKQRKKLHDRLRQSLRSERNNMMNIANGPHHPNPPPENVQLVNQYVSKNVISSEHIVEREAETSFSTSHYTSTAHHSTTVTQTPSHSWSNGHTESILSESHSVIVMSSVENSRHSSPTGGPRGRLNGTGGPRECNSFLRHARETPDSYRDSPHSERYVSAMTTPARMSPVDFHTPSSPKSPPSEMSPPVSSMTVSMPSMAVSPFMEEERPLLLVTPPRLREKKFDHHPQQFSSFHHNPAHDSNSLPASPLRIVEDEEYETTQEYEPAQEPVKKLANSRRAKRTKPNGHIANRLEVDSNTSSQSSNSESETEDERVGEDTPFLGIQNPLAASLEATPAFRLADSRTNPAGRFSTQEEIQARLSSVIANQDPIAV
# Neurogenic locus notch homolog protein 3 (Homo sapiens), sequence (Q9UM47 whole entry, looked up): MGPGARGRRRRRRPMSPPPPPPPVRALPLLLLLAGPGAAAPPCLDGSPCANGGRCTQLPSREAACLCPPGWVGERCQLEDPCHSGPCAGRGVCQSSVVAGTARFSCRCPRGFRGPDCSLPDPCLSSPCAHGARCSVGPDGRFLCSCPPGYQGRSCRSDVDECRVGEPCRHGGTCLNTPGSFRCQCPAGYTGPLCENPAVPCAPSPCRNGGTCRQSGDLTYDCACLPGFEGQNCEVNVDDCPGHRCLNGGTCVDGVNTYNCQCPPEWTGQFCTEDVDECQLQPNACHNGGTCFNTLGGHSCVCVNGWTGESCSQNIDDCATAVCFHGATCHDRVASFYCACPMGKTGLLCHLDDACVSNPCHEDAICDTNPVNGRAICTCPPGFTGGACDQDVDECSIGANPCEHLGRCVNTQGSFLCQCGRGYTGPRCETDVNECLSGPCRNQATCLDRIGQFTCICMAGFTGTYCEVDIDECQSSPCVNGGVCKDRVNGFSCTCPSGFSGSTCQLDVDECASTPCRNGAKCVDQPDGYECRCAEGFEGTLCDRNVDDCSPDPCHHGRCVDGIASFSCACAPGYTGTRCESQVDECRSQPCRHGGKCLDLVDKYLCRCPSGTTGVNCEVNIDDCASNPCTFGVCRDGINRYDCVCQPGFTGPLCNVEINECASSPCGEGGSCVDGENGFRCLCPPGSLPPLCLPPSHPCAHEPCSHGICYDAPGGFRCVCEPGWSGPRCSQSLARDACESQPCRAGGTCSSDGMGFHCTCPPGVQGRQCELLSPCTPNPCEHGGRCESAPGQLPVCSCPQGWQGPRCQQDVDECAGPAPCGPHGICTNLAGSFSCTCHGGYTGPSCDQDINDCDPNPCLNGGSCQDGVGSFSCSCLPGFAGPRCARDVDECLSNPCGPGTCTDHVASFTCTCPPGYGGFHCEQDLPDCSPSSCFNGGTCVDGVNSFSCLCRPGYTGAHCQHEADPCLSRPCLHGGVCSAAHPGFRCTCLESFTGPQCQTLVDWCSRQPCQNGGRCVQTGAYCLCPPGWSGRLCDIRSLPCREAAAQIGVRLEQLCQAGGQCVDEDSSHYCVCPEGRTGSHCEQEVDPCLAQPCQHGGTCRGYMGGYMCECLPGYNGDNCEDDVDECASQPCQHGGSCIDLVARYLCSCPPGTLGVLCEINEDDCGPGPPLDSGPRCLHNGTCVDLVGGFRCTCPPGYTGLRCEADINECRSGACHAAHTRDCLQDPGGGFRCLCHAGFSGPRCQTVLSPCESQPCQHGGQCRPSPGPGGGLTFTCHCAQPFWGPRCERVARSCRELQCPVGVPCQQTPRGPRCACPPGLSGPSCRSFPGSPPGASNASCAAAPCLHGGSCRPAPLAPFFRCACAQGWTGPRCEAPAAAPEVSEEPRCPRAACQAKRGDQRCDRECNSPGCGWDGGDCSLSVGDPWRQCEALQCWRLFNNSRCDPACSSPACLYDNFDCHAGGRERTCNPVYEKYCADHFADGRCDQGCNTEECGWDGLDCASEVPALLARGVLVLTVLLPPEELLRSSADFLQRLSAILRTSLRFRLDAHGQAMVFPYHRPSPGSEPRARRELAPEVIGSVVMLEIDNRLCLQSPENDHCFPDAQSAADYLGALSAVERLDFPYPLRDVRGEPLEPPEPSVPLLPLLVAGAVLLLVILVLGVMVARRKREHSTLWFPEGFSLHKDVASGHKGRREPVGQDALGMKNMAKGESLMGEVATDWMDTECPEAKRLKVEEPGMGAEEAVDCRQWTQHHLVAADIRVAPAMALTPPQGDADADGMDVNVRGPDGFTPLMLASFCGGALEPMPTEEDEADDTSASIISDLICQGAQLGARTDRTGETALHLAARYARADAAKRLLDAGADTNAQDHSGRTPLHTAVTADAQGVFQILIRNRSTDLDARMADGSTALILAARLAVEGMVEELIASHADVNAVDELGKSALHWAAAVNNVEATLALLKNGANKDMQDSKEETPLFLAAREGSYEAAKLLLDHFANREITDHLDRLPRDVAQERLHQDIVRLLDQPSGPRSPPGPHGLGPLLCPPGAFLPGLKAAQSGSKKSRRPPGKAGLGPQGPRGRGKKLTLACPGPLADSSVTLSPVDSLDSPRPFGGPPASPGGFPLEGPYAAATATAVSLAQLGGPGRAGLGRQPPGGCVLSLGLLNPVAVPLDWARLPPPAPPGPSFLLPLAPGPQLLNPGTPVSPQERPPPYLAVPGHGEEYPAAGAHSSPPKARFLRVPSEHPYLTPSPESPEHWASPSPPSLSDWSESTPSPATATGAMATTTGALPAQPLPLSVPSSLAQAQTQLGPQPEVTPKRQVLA
# Torsin-1A-interacting protein 2 (Homo sapiens), sequence (Q8NFQ8 whole entry, looked up): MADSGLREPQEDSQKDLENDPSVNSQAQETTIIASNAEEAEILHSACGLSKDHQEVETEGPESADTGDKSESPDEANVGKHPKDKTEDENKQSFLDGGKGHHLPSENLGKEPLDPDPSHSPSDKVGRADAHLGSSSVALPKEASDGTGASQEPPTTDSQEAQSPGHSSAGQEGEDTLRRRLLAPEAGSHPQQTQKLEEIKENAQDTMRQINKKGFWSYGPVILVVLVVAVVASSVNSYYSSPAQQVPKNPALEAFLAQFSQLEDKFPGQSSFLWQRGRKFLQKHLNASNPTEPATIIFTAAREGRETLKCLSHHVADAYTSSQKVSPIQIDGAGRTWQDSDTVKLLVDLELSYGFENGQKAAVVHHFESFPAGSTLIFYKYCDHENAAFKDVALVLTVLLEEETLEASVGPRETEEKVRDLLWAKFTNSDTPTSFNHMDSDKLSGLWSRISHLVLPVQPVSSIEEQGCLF
SMILES,composite z-score [1],composite z-score [2],composite z-score [3],composite z-score [4],composite z-score [5],composite z-score [6],composite z-score [7],z-score [8],composite z-score [9],composite z-score [10],composite z-score [11],z-score [12],z-score [13],z-score [14],composite z-score [15],z-score [16],composite z-score [17],composite z-score [18],composite z-score [19],composite z-score [20]
COCCCNC(=O)[C@@]1(c2ccc([N+](=O)[O-])cc2)CC(=O)N(C2CCCCC2)[C@@H]1c1ccc(CO)cc1I,0.234,1.2,0.0247,0.0624,-0.161,0.944,1.31,-1.27 (inactive),-0.0119,0.259,1.54,-0.307 (inactive),-0.314 (inactive),-0.0938 (inactive),0.83,0.556 (inactive),0.0561,0.39,0.0429,-0.0967
COCCOC(=O)N1C(=O)[C@@]2(c3cc(C#CCNC(N)=O)ccc31)[C@H](C(N)=O)[C@H]1C(=O)O[C@H](c3ccccc3)[C@H](c3ccccc3)N1[C@@H]2c1ccc(O)cc1,-0.0585,0.0947,-0.0899,0.29,-0.148,0.0637,0.235,-0.329 (inactive),0.0377,-0.287,0.46,0.898 (inactive),-0.173 (inactive),0.449 (inactive),0.634,1.19 (inactive),0.0362,0.173,-0.564,-0.0828
C=CCNC(=O)[C@@H]1[C@H]2C(=O)O[C@H](c3ccccc3)[C@H](c3ccccc3)N2[C@H](c2ccc(O)cc2)[C@@]12C(=O)N(C(=O)OCCOC)c1ccc(C#CCC(C(=O)OC)C(=O)OC)cc12,-0.292,1.27,0.048,0.769,1.14,0.946,1.18,-0.614 (inactive),0.884,0.0266,1.5,1.03 (inactive),0.405 (inactive),0.624 (inactive),2.11,1.19 (inactive),-0.156,1.03,0.959,-0.027
Cc1ccc(N2C(=O)c3ccccc3[C@@H](C(=O)NCCN3CCOCC3)[C@@H]2c2ccc(CO)cc2)nc1,1.02,-1.48,-0.116,-0.319,-1.34,0.209,-0.297,0.169 (inactive),-0.58,-0.249,0.722,0.333 (inactive),-0.33 (inactive),-1.59 (inactive),0.58,0.346 (inactive),-0.0798,0.0453,0.248,-0.197
O=C(c1ccccc1)N1Cc2ccccc2C[C@@]2(N=C(c3ccc(OCCCO)cc3)O[C@H]2c2ccccc2)C1=O,-0.302,0.564,-0.0538,0.458,1.13,1.05,1.21,-3.39 (inactive),0.229,0.201,1.54,-0.68 (inactive),-10.3 (active),5.51 (inactive),2.81,-0.231 (inactive),-0.0982,1.73,1.09,0.024
COCCOC(=O)N1C(=O)[C@@]2(c3cc(C#CCNC(N)=O)ccc31)[C@H](c1ccc(O)cc1)N1[C@H](c3ccccc3)[C@H](c3ccccc3)OC(=O)[C@H]1[C@@H]2C(=O)N1CCc2cc(OC)c(OC)cc2C1,0.141,0.0344,0.0525,0.67,1.07,1.06,0.786,0.411 (inactive),0.39,-0.0427,1.29,1.05 (inactive),0.123 (inactive),1.84 (inactive),1.47,-0.732 (inactive),-0.0475,0.978,0.636,-0.0967
CCCCC(=C=CC[C@@H](O)c1ccc(OCCO)cc1)CCO,-0.171,0.532,-0.087,0.558,-0.051,1.65,0.922,-0.58 (inactive),0.0121,0.176,0.571,-0.026 (inactive),-1.56 (inactive),-1.06 (inactive),1.6,0.639 (inactive),-0.135,0.424,-0.0085,-0.333
CCc1cccc(NC(=O)O[C@H]2[C@H](OC(=O)Nc3ccccc3-c3ccccc3)[C@H](OC(=O)Nc3ccccc3-c3ccccc3)[C@@H](OC)O[C@@H]2CO)c1,-0.189,0.42,0.155,0.576,1.54,1.48,1.11,-0.714 (inactive),1.14,-0.214,1.55,1.95 (inactive),1.31 (inactive),0.423 (inactive),2.91,-1.08 (inactive),0.229,1.48,1.05,-0.0232
O=C1O[C@H](c2ccccc2)[C@H](c2ccccc2)N2[C@H]1[C@@H](C(=O)O)[C@]1(C(=O)Nc3ccc(C#CC4(O)CCCCCC4)cc31)[C@H]2c1ccccc1OCCO,-0.304,1.43,0.0322,0.85,1.11,0.278,1.19,-0.283 (inactive),0.39,0.781,1.56,2.68 (inactive),-0.155 (inactive),0.247 (inactive),2.27,1.47 (inactive),0.366,0.621,1.11,0.494
CCCNC(=O)[C@@]1(Sc2ccc(C)cc2)CC(=O)N(Cc2cc(C(F)(F)F)cc(C(F)(F)F)c2)[C@@H]1c1ccc(CO)cc1,0.708,-0.332,-0.0363,0.0551,-0.608,-0.78,0.791,0.621 (inactive),-0.486,-0.236,0.805,-0.0276 (inactive),-1.16 (inactive),-0.835 (inactive),1.8,-0.212 (inactive),-0.122,-1.13,-0.542,-0.165
